Results taken from the supplement of paper PMC6763611.

Test system: Plasmodium falciparum NF54
Test: growth inhibition relative to untreated control; higher = more inhibition
Conditions: 72 h
Procedure, shortened: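 In dark 96-well half-area plates, each well held 100 μL of P. falciparum NF54 ring-stage culture at 1% parasitemia and 1% hematocrit. The cultures received a single test-compound dose of 5 μM or 1 μM and were kept at 37 °C for 72 h, in minimal RPMI either plain or enriched with folate (2.2 μM), pABA (7.3 μM), pHBA (7.3 μM), tyrosine (111 μM), phenylalanine (90 μM) and tryptophan. SYBR Green staining gave growth inhibition, expressed against untreated wells, with uninfected erythrocytes serving as the background.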

[1] = 1 µM, MM + chorismate end-products (CM screening medium)
[2] = 5 µM, MM + chorismate end-products (CM screening medium)

| SMILES | growth inhibition [1] | growth inhibition (1 µM, minimal medium (MM)) | growth inhibition [2] | growth inhibition (5 µM, minimal medium (MM)) |
| --- | --- | --- | --- | --- |
| CC(C)(C)n1nc(Cc2ccc(F)c(Cl)c2)c2c(N)ncnc21 | 5.37% | < 0% | 54.9% | 1.6% |
| COc1ccc(OC(C)C(=O)Nc2ccc(Cl)cc2C)cc1 (stereo not drawn) | 30% | 15.2% | < 0% | < 0% |
| O[C@@H](c1cc(C(F)(F)F)nc2c(C(F)(F)F)cccc12)[C@H]1CCCCN1 | 94.5% | 94.9% | 91.5% | 85.5% |
| CNC(=O)c1cc(S(=O)(=O)N2CCN(c3ccccn3)CC2)cs1 | 98.3% | 96.6% | 90.2% | 90.9% |
| CCCCc1ccc(C(=O)Nc2nccc3ccccc23)nc1 | 6.6% | < 0% | 11.6% | 18.4% |
| COC(=O)C1=C(C)NC(C)=C(C(=O)OC(C)C)C1c1cccc2nonc12 (stereo not drawn) | 42% | 24.4% | 28.3% | 18.7% |
| CCCn1c(NC(=O)c2ccc3ccccc3n2)nc2ccccc21 | 38.2% | 20.1% | 86.1% | 85% |
| O=C(Nc1nnc(-c2ccc(Cl)cc2)o1)c1cccc(C(F)(F)F)c1 | 11.8% | 33% | 42.7% | < 0% |
| Cn1c(=O)c2c(S(C)(=O)=O)snc2n(C)c1=O | 23.6% | 5.49% | 37.3% | 23.5% |
| COc1ccc(C2=NCCN2)cc1-c1cn(-c2cccc(C3=NCCN3)c2)nn1 | 84.5% | 80.4% | > 100% | 91.6% |
| NC(=O)c1cc(-c2ccsc2)ccc1OCCOc1ccccc1 | 18.1% | 9.01% | 4.73% | < 0% |
| CS(=O)(=O)Cc1nc2ccccc2oc1=O | < 0% | < 0% | < 0% | < 0% |
| FC(F)(F)c1cnc(Sc2nnc(-c3ccncc3)o2)c(Cl)c1 | 53% | 61.3% | 64% | < 0% |
| COc1cccc(OCC(=O)c2ccc(Br)cc2)c1 | < 0% | < 0% | < 0% | < 0% |
| CN1CCCN(C(c2ccccc2)c2ccc(Cl)cc2)CC1 (stereo not drawn) | < 0% | < 0% | 33.8% | 17.6% |
| CC(C)n1nc(-c2cc3c(Cl)cccc3[nH]2)c2c(N)ncnc21 | 50.4% | 16% | 57.9% | 15.9% |
| O=C(C1CCN(c2nnc(-n3cccc3)s2)CC1)N1CCC(Cc2ccccc2)CC1 | 6.31% | 8.02% | 48.7% | 8.81% |
| COc1ccc(-c2cnc3cnc(-c4cccc(OC(C)C)c4)cn23)cc1 | 36.4% | 34.1% | < 0% | 8.04% |
| Nc1nc2cc(-c3cncc(Oc4ccc(F)cc4)c3)ccc2[nH]1 | 76.1% | 67.8% | 94.9% | 95.6% |
| CC1=NN(c2nc3ccccc3s2)C(=O)C1Cc1cccc2ccccc12 (stereo not drawn) | < 0% | 0.985% | < 0% | < 0% |
| O=C(NC1CCCCC1)N1CCN(Cc2ccc3c(c2)OCO3)CC1 | < 0% | < 0% | < 0% | < 0% |
| O=C(NCc1ccco1)N1CCN(Cc2ccc(Cl)s2)CC1 | 12.8% | 2.55% | 21% | 5.16% |
| COc1cc(NC(C)CCCN)c2ncccc2c1 (stereo not drawn) | 51.1% | 54.5% | 64.3% | 38% |
| Nc1ccc(C(=O)Nc2ccc(-c3nc4ccccc4o3)cc2)cc1 | 23.2% | 18.2% | 55.7% | 26.5% |

| SMILES | growth inhibition [1] | growth inhibition (1 µM, minimal medium (MM)) | growth inhibition [2] | growth inhibition (5 µM, minimal medium (MM)) |
| --- | --- | --- | --- | --- |
| Cc1ccc(Oc2ccc(NC(=O)CNc3ccccc3N3CCCC3=O)cc2)cc1 | 85.2% | 87.4% | 98.3% | 91.8% |
| CC(C(=O)N1CCCC1)N1CCN(S(=O)(=O)c2ccc(C(C)(C)C)cc2)CC1 (stereo not drawn) | 37.6% | 71% | 67.3% | 33.4% |
| CCC(Sc1nc2ccccc2o1)C(=O)Nc1nccs1 (stereo not drawn) | 66.4% | 33% | 60% | 3.39% |
| CC(C)NCC(=O)Nc1cccc(C(=O)Nc2cccc(C(F)(F)F)c2)c1 | 72.4% | 83.1% | 89.3% | 97.4% |
| CCCCS(=O)(=O)Nc1ccc2cnn(C)c2c1 | 3.73% | < 0% | 13.4% | 1.13% |
| Cc1cc(C)nc(-n2nc(C)cc2Nc2ccccc2)n1 | 16.6% | 9.77% | 69.8% | 34.2% |
| COc1cc(C2=NCCN2)cc2cc(-c3ccc(C4=NCCN4)cc3)oc12 | 78% | > 100% | 98.4% | 100% |
| O=C(NC1=NCCS1)c1sc2cc(F)ccc2c1Cl | 25.1% | 4.51% | < 0% | < 0% |
| NC(=O)c1cc(Br)ccc1OCCOc1ccccc1 | 14.5% | < 0% | 28.6% | < 0% |
| O=C(NC1CC1)c1ccc(N2CCC(Cc3ccccc3)CC2)nc1 | 95.5% | 91.8% | 95.7% | 92.1% |
| Cc1cc(OCC(=O)NCc2ccccc2)c2cc(Br)ccc2n1 | 12.6% | 3.05% | 56.5% | < 0% |
| Cc1nn2c(O)c3c(nc2c1-c1ccc(F)cc1)CCCC3 | 11% | 13.4% | 36.7% | 24.6% |
| Cc1ccc(NC(=O)CC2COc3ccccc3O2)cc1Cl (stereo not drawn) | 23.4% | 10.6% | < 0% | < 0% |
| Cc1ccc2[nH]c3c(NCCN(C)C)ncnc3c2c1 | 97.6% | 96.5% | 98.1% | 95.7% |
| CC1=Nc2ccc(Cl)cc2C(O)(c2ccc(C)cc2)N1CCN1CCCCC1 (stereo not drawn) | 99.9% | > 100% | > 100% | 86.9% |
| Cc1nc(-c2ccccn2)nc(N2CCC(Cc3ccccc3)C2)c1Cl (stereo not drawn) | 52.8% | 3.18% | 80.2% | 84.9% |
| COc1ccc(CCN2CCC(NCc3cccc(N(C)C)c3)CC2)cc1 | 88.1% | > 100% | > 100% | 94.6% |
| Cn1ncc2c(N3CCOCC3)nc(NCCc3c[nH]c4ccccc34)nc21 | 18.9% | 31.1% | 10.8% | < 0% |
| CS(=O)(=O)c1ccc(C(=O)N(CC2CCCO2)c2nc3ccccc3s2)cc1[N+](=O)[O-] (stereo not drawn) | < 0% | 31.2% | 72.3% | 55.5% |
| CCN(CC)C(=O)N1CCN(C)CC1 | 31.7% | 2.45% | < 0% | < 0% |
| O=C(NCCN1CCCC1)c1cc(NCCCCN2CCC(F)(F)CC2)nc2ccc(Cl)cc12 | 100% | 98.4% | 90.7% | 96.9% |
| Cc1cc(C)cc(COc2ccc3c(C)c(CCC(=O)O)c(=O)oc3c2C)c1 | 22.5% | 15.7% | < 0% | < 0% |
| CCc1nc2ccccc2n1CC(O)COc1cc(C)ccc1Cl (stereo not drawn) | 31.1% | 36.8% | 98.5% | 61% |
| COc1ccc2nccc(NC(=O)C3CCN(CCc4ccc(Cl)cc4)CC3)c2n1 | 33.1% | 30.5% | 42.1% | 42.2% |

| SMILES | growth inhibition [1] | growth inhibition (1 µM, minimal medium (MM)) | growth inhibition [2] | growth inhibition (5 µM, minimal medium (MM)) |
| --- | --- | --- | --- | --- |
| O=C(C1CCN(c2nnnn2-c2ccccc2)CC1)N1CCc2ccccc2C1 | 43.4% | 33% | < 0% | < 0% |
| Cc1cc(NC(=O)c2ccc(S(=O)(=O)N(Cc3ccccc3)C(C)C)cc2)no1 | 95.5% | > 100% | 99.8% | 93.1% |
| CS(=O)(=O)N1CCC(CCn2nc(Cc3cccc4ccccc34)c3c(N)ncnc32)CC1 | < 0% | 24.3% | 41.3% | < 0% |
| COc1ccc(-c2nnc3ccc(-c4cccc(C(C)C)c4)cn23)cc1OC | 9.51% | 3.89% | 33.1% | < 0% |
| O=C(c1[nH]nc2c1CCCC2)N1CCN(Cc2ccc3c(c2)OCO3)CC1 | < 0% | 13% | < 0% | < 0% |
| C[C@]1(O)C[C@@H](c2nc(-c3ccc4ccc(-c5ccccc5)nc4c3)c3c(N)nccn32)C1 | 35% | 34.1% | 53.2% | 43.8% |
| CCOc1ccccc1C(=O)Nc1cccc(-c2nc3ncccn3c2C)c1 | 75.8% | 76.7% | 95.8% | 85.4% |
| Nc1ncnc2[nH]nc(Cc3cccc4ccccc34)c12 | 12.3% | 22.2% | < 0% | < 0% |
| CC(=O)NC[C@H]1CN(c2ccc(N3CCSCC3)c(F)c2)C(=O)O1 | 21.8% | 32.5% | < 0% | < 0% |
| CCCCN(CCCC)c1c(C#N)cc(S(=O)(=O)Nc2ccccc2)cc1C#N | < 0% | < 0% | 39.9% | 35.7% |
| COc1ccc(C2CC(c3cccs3)=NN2C(=O)c2ccco2)cc1OC (stereo not drawn) | 91.4% | 89.5% | 91.4% | 93.4% |
| Cc1cc(C(=O)Nc2cnn(Cc3ccc(Cl)cc3Cl)c2)no1 | 80.3% | 72.9% | 88.6% | 87.4% |
| NCC(c1cccs1)S(=O)(=O)c1ccccc1 (stereo not drawn) | 36.2% | < 0% | < 0% | 4.01% |
| Cc1ncc(-c2ccnc(Nc3ccc(S(C)(=O)=O)cc3)n2)n1C(C)C | 67% | 59.4% | 42.1% | 45.6% |
| COc1ccc(Cn2cnc3c(-c4ccco4)nc(Cl)nc32)cc1 | < 0% | 13.5% | 48.9% | 23.6% |
| C[C@@H]1[C@H](O)[C@@H](C)/C=C/C=C/C=C/C=C/C=C/C=C/C=C/[C@H](O[C@@H]2O[C@H](C)[C@@H](O)[C@H](N)[C@@H]2O)C[C@@H]2O[C@](O)(C[C@@H](O)C[C@@H](O)[C@H](O)CC[C@@H](O)C[C@@H](O)CC(=O)O[C@H]1C)C[C@H](O)[C@H]2C(=O)O | 86.2% | 89.8% | > 100% | 97.9% |
| O=C(NCCc1ccccc1)c1cc(-c2cccnc2)cnc1NCC1CC1 | 77.5% | > 100% | 59.2% | 47% |
| CC1CS(=O)(=O)CCN1/N=C/c1ccc([N+](=O)[O-])o1 (stereo not drawn) | < 0% | 0.769% | < 0% | < 0% |
| CN1CCC(NCc2cccc(-c3ccc(S(=O)(=O)NCc4ccccc4)cc3)c2)CC1 | 96.4% | > 100% | 96% | 94.2% |
| N#Cc1ccc(-c2cnc(N)c(-c3ccc(C(N)=O)cc3)n2)cc1 | 99.3% | > 100% | > 100% | 89.9% |
| CNC(=O)CNc1nc(-c2ccccn2)nc2scc(-c3ccccc3)c12 | 8.9% | 9.62% | 61.2% | 37.3% |
| CC(=O)Nc1ccc(NC(=O)c2cc(-c3cc(Cl)ccc3O)n[nH]2)cc1 | 96.6% | 95.3% | 96.3% | 90.8% |
| OCc1ccc(-c2cncc(Nc3cccc(Cl)c3)c2)cc1 | 78.7% | > 100% | 83.2% | 85% |
| CNC1C(OC2C(OC3C(O)C(O)C(N=C(N)N)C(O)C3N=C(N)N)OC(C)C2(O)C=O)OC(CO)C(O)C1O (stereo not drawn) | 20.4% | 29.2% | < 0% | 8.51% |
